# This is a sample that favours compounds with a hit; in the whole collection about 6.2% have one here.
# LASV entry inh: inhibitors of Lassa virus binding or cell entry | Lassa virus pseudotype entry inhibition, cell reporter | Potency, µM (doses to about 37.9 µM), without a hit: top-dose activity change, negative = inhibition, hits mostly inhibitors | actives 1.2% (n = 300,000) | AID 540256; calls by dose curve; tested in HEK293 cells; note: potency is the fitted concentration of half-maximal effect; nearly all actives have a fitted effect of over 50% in size
# HCMV inh: inhibitors of human cytomegalovirus; HFF cells, HCMV-luciferase reporter, 72 h; active compounds read low; activity change, negative = inhibition, % at 57.5 µM; actives 4.5% (n = 410,000); in the data active = activity change below about -60%; inconclusive = no clear call, values can overlap the other calls; inactive = above about -39%
#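 Steps: HFFs plated, 16 h 37C; compounds added; HCMV-luciferase added to MOI 1 PFU/cell; 72 h 37C; OneGlo reagent, 5 min room temperature; luminescence read, normalized to controls.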
# MARV entry inh: Marburg virus entry inhibition | Marburg virus pseudotyped entry inhibition, cell reporter | Potency, µM (series often up to 37.8 µM), for the others: at the highest dose activity change, negative = inhibition, most hits filed as inhibitors | actives 1.8% (n = 300,000) | AID 540276; calls by dose curve; tested in HEK293 cells; note: potency is the fitted concentration of half-maximal effect
# FMDV inh: antivirals against foot and mouth disease virus; FMDV antiviral cell-based qHTS; Potency, µM (titrated, usually from 57.9 µM), without a hit: at the top dose activity change, negative = inhibition, most hits filed as inhibitors; actives 1.2% (n = 410,000); AID 1159524; calls by dose curve; tested in HEK293T cells; note: read-out not given here; potency is the fitted concentration of half-maximal effect; nearly all actives have a fitted effect of over 45% in size
# An asterisk follows results filed as active; ? = inconclusive; nt = no result shown; [ ] = another dose, or the depositor's remark. % is set by controls: 0 for no effect and ±100 for the full control effect.
SMILES,LASV entry inh,HCMV inh,MARV entry inh,FMDV inh
O=[N+]([O-])c1ccc(SCc2c(F)cccc2Cl)nc1,10.5%[46.1 µM],-60.8*,?,-14.5%
CCOCC(=O)Nc1nc2ccc(C)cc2s1,11.2µM*,67.0,-18.3%,-39.9%
CN(C)S(=O)(=O)N1CCC(Oc2cccc(C(=O)N3CCCCCCC3)c2)CC1,11.2µM*,nt,-0.9%,?
Cc1c(NC(=O)c2cc(-n3cnnc3)ccc2Cl)cccc1-c1nc2ccccc2o1,-19.3%,38.1,-25.9%,-5.8%
CCOC(=O)C1(CCc2ccccc2)CCN(C2Cc3ccccc3C2)CC1,-11.8%,-4.5,-20.2%[46.1 µM],?
Cc1cc(S(=O)(=O)NCc2nc(N3CCCC3)c3cc(Cl)ccc3n2)c(C)s1,nt,nt,nt,-10.1%
c1ccc(CCN2CCC(N3CCN(c4ccccc4)CC3)CC2)cc1,-24.4%,7.0,-4.0%,-24.5%
CCN1C(=O)C(Cc2nc3ccccc3c(=O)n2-c2cccc(C)c2)c2ccccc21 (stereo not given),-20.3%[46.1 µM],-7.7,-1.4%[46.1 µM],16.1%
O=S(=O)(NCCC(c1ccc(F)cc1)c1ccco1)c1ccccc1 (stereo not given),-17.9%,?,-9.4%,4.47µM*
COC(=O)[C@]12C[C@H](CC(=O)N3CCC(c4ccccc4)CC3)C(=O)N(Cc3ccc4c(c3)OCO4)C1=C[C@H](C(C)(C)C)O[C@@H]2C,nt,25.3,nt,nt
COc1cccc(COc2cc(-n3cnc4ccccc43)sc2C(N)=O)c1,4.99µM*,nt,nt,nt
Cc1ccc(S(=O)(=O)N2CCOCC2)cc1C(=O)N1CCCC1,2.2%[46.1 µM],-26.4,-4.6%[46.1 µM],16.4%
CCOC(=O)[C@H]1[C@H]2COc3ccc(Cl)cc3[C@@H]2N2C(=O)c3ccccc3NC(=O)[C@@]12C,nt,-69.6*,nt,?
C/C(=N\NC(=O)Cc1c[nH]c2ccccc12)c1ccc2ccccc2c1,3.98µM*,81.0,?,11.6%
Cc1ccc2c(c1)CC[C@H]1CC(=O)CC[C@@]21C,nt,nt,nt,-13.4%
O=C(CSc1oc(-c2ccc(F)cc2)nc1S(=O)(=O)c1ccccc1)NCC1CCCO1 (stereo not given),-19.9%,-63.6*,?,-12.4%
COc1ccc(C(=O)O/N=C(\N)c2ccccc2)cc1,?,53.9,?,?
N/C(=N\OC(=O)/C=C/c1ccccc1)c1ccccn1,-25.6%[46.1 µM],7.9,7.94µM*,-34.0%
COc1ccc2c(c1)-c1c(ssc1=S)C(C)(C)N2,2.4%,-88.7*,4.6%,nt
C/C(=N\NC(=O)c1c[nH]c2ccccc12)c1ccc2c(c1)OCO2,nt,3.7,nt,35.2%
Cc1cc2c(C(C)C)c(O)c(O)c(C=O)c2c(O)c1-c1c(C)cc2c(C(C)C)c(O)c(O)c(C=O)c2c1O,7.05µM*,nt,9.96µM*,?
CCn1c(=O)cc(SCC(=O)N2CCN(c3cc(C)ccc3C)CC2)c2ccccc21,-24.8%[46.1 µM],-8.0,-17.1%[46.1 µM],0.0%
CN1/C(=C\C(=S)NC(=O)c2cccc(Br)c2)C(C)(C)c2ccccc21,-1.1%,-95.6*,?,?
Cc1cc(C)c2c(=O)n3c(nc2c1)C(Cc1ccccc1)NC(=O)c1cc2ccccc2cc1-3 (stereo not given),nt,-71.9*,nt,?
O=C(Nc1ccc(Cc2ccncc2)cc1)c1cccc([N+](=O)[O-])c1,10.2%,-20.7,3.0%,-22.9%
SMILES,LASV entry inh,HCMV inh,MARV entry inh,FMDV inh
COc1cc(NC(=O)Cn2nc(C(F)(F)F)c(Br)c2C)cc([N+](=O)[O-])c1,-0.4%,-95.7*,?,39.8µM*
O=C1c2ccccc2C(=O)c2c1oc(C(F)(F)F)c2C(=O)c1ccccc1,?,-97.7*,?,-21.5%
COc1ccc(S(=O)(=O)N(CC(=O)Nc2ccc(OC)cc2OC)c2ccc(Cl)cc2)cc1,?,-24.9,?,3.16µM*
COc1ccc(C)cc1NC(=O)c1ccc(=O)n(Cc2ccccc2)c1,-18.7%[46.1 µM],-27.1,nt,-19.8%
O=C(Cn1c(SCC(=O)Nc2ccc(F)cc2)nc2ccccc21)NCc1ccc(F)cc1,?,-34.2,nt,-18.2%
CCOC(=O)c1c(C)n(-c2ccccc2)c2ccc(OC(=O)COc3ccc(Cl)cc3)cc12,11.5%[46.1 µM],0.2,nt,-24.9%
Cc1ccc(C)c(CSc2cn(CCNC(=O)c3cccs3)c3ccccc23)c1,?,-83.4*,?,?
O=[N+]([O-])c1cnccc1-n1nnc2ccccc21,nt,-63.5*,nt,?
CCn1cc[n+](C)c1P(c1ccccc1)c1ccccc1,nt,-76.2*,nt,?
Cc1cc(C)c2nc(Cl)c(CN(Cc3ccco3)C(=O)Nc3ccccc3C)cc2c1,?,-62.7*,?,nt
COc1cccc(CNC(=O)[C@H]2CCCN2C(=O)[C@H]2CCCN2C(=O)c2ccc(C)cc2)c1,nt,-1.2,nt,nt
NNC(=S)NC1CCS(=O)(=O)C1 (stereo not given),4.0%,20.5,?,-13.5%
CCCNS(=O)(=O)c1ccc(CCC(=O)N2CCN(c3ccc(OC)cc3)CC2)cc1,-8.1%,?,-17.9%,nt
Cc1ccc2nc(C3CCN(C(=O)NCc4ccccc4)CC3)[nH]c2c1,-16.9%[14.3 µM],-88.2*,10.7%,1.9%
CCc1ccc2[nH]c3nc(SCCN4CCOCC4)nnc3c2c1,nt,-90.6*,nt,?
COCCCN1C(=O)c2[nH]nc(-c3ccccc3O)c2C1c1ccc(OCc2ccccc2)cc1 (stereo not given),?,-95.8*,?,?
COc1ccc(C2=C[C@H](c3cccc(OC)c3)n3nnnc3N2)cc1,nt,nt,-13.8%[46.1 µM],nt
O=C(CN1C(=O)COc2ccccc21)NCCN1CCOCC1,15.6%,-74.9*,-1.8%[46.1 µM],5.0%
CCOC(=O)[C@]12Cc3cc(OC)ccc3[C@H]1N(C(C)C)C(=O)c1cc(OC)ccc12,nt,-100.0*,nt,15.8µM*
CC(C)[N+]1(C)C2CCC1CC(OC(=O)C(CO)c1ccccc1)C2 (stereo not given),nt,nt,nt,2.0%
Nn1c(SCc2nc3ccccc3[nH]2)nnc1-c1ccccc1,-8.1%,-1.3,-5.3%,7.5%
COc1ccc(Nc2cc(C(=O)NC3CCC(C)CC3)c3ccccc3n2)cc1OC (stereo not given),8.2%[46.1 µM],47.6,7.4%[46.1 µM],25.5%
Cc1ccc(Sc2c(C(=O)NCc3ccccc3C)[nH]c3ccccc23)cc1,-15.1%[46.1 µM],8.1,-3.0%[46.1 µM],10.7%
CCc1c(-c2ccc(OC)c(OC)c2)ncn1CCc1ccccc1OC,nt,-27.6,nt,nt
O=C(C(=O)N1CCC(Cc2ccccc2)CC1)c1ccccc1Br,nt,-63.4*,nt,-10.3%
SMILES,LASV entry inh,HCMV inh,MARV entry inh,FMDV inh
CC(=O)N/C(=C\c1ccccc1)C(=O)OCC(=O)NC1CCCC1,4.3%,-16.1,11.2%,2.8%
c1ccc(-c2noc(-c3ccno3)n2)nc1,nt,-15.5,nt,0.0%
CCOc1ccccc1N(C(=O)c1ccco1)C(C(=O)NC1CCCC1)c1cccs1 (stereo not given),-11.6%[46.1 µM],-62.6*,?,14.9%
O=c1[nH]c(=O)n(C2OC(CO)C(O)C2O)cc1F (stereo not given),2µM*,nt,?,5.0%
CCOc1cc(C2C(C(=O)c3ccco3)=C(O)C(=O)N2CC2CCCO2)ccc1O (stereo not given),-0.5%[46.1 µM],-12.7,0.4%[46.1 µM],1.7%
CCc1cc(=O)[nH]c(SCc2nc(-c3cccc(Cl)c3)no2)n1,?,-30.5,nt,-26.1%
CCCCCCCC(=O)Nc1ccc(C(=O)N/N=C/c2cccc([N+](=O)[O-])c2)cc1,?,-69.4*,?,-9.6%
COc1ccc(C(=O)/C=C2/C(=O)Nc3ccccc32)cc1OC,nt,47.8,nt,31.6µM*
CCC[C@@H]1Cc2c(sc3ncnc(N)c23)CO1,nt,nt,17.6%,nt
CCOc1ccc2nc(NC(=O)c3cc(=O)c4ccc(C)cc4o3)sc2c1,8.1%[46.1 µM],11.5,?,-21.1%

# High-throughput results deposited in PubChem BioAssay by National Center for Advancing Translational Sciences (NCATS).
